Results as given in PubChem BioAssay (NCATS).
Where “and” joins values, the source holds several entries; their conditions need not be identical. Equal values may be shown once. Results filed as inconclusive are left out. Entries that show only a call come without a potency. Where a structure was tested more than once in an assay, its records may differ in their call. Calls of active or inactive are those of the source. Calls follow the shape of the dose curve; as a rule, active = well fitted curve in the direction sought with a large enough effect; inconclusive = small, poorly fitted or top-dose-only effect, or another doubt; inactive = no such curve, though single readings can be large; an effect the other way counts as inactive or inconclusive.

How the values were obtained:
[1] = P-glycoprotein substrates identified in KB-3-1 adenocarcinoma cell line, qHTS therapeutic library screen (AID 1346986); also: nearly all actives have a fitted effect of over 60% in size;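 also: potency is for cytotoxicity meaning loss of cell viability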
Procedure, shortened: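 KB-3-1 parental cells and P-gp-overexpressing KB-8-5-11 (colchicine omitted during assay) plated at 500 cells/well, dosed in dose-response, incubated 72 h at 37 degree C. CellTiter-Glo luminescence read; KB-8-5-11 also tested with tariquidar.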

[2] = P-glycoprotein substrates identified in KB-8-5-11 adenocarcinoma cell line, qHTS therapeutic library screen (AID 1346987); also: nearly all actives have a fitted effect of over 65% in size
Procedure, shortened: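 KB-8-5-11: colchicine-selected sub-line of KB-3-1 over-expressing P-gp; assay medium lacked colchicine. 72 h drug exposure at 37 degree C, CellTiter-Glo.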

[3] = NS1 protein of Zika virus - qHTS assay to identify small molecule inhibitors in human HEK 293 cells (AID 1347053); also: nearly all actives have a fitted effect of over 55% in size
Procedure, shortened: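 HEK 293; 20 h pre-culture, 37 C/5% CO2; cpd 1 h pre-infection; ZIKV MR766, MOI = 0.5, 24 h, 37 C; TR-FRET NS1 readout (two anti-NS1 Abs); norm. to no-virus vs infected.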

[4] = qHTS of pediatric cancer cell lines to identify multiple opportunities for drug repurposing: Primary screen for TC32 cells (AID 1347089); also: nearly all actives have a fitted effect of over 60% in size
Procedure, shortened: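 Luminescent ATP read-out (CellTiter-Glo) of metabolically active TC32 cells after 48 h exposure. Concentration-response curves came from 11-point (MIPE, 0.78 nM–46 µM) or 8-point (NPC, 0.59 nM–46 µM) primary titrations; follow-up used 11 points.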

[5] = qHTS of pediatric cancer cell lines to identify multiple opportunities for drug repurposing: Primary screen for DAOY cells (AID 1347090); also: nearly all actives have a fitted effect of over 55% in size
Procedure, shortened: (§1)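 Eight- or eleven-point concentration series, 48 h treatment at 37 degrees C in growth media; readout CellTiter-Glo luminescence. Potency and efficacy were taken from the concentration-response curves.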

[6] = qHTS of pediatric cancer cell lines to identify multiple opportunities for drug repurposing: Primary screen for SJ-GBM2 cells (AID 1347091)
Procedure, shortened: as §1

[7] = qHTS of pediatric cancer cell lines to identify multiple opportunities for drug repurposing: Primary screen for A673 cells (AID 1347092); also: nearly all actives have a fitted effect of over 45% in size
Procedure, shortened: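 Cell viability of A673 measured by CellTiter-Glo ATP luminescence after 48 hours compound exposure. Dilution series spanned 0.78 nM to 46 µM (MIPE, 11-point) or 0.59 nM to 46 µM (NPC, 8-point); bortezomib 2.3 uM positive control.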

[8] = qHTS of pediatric cancer cell lines to identify multiple opportunities for drug repurposing: Primary screen for SK-N-MC cells (AID 1347093)
Procedure, shortened: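 Metabolically active cells were quantified by ATP-dependent luminescence (CellTiter-Glo, 15 min at room temperature) following 48 h treatment. Cells had been plated at 500-1,000 per well and settled for 5 h beforehand.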

[9] = qHTS of pediatric cancer cell lines to identify multiple opportunities for drug repurposing: Primary screen for NB-EBc1 cells (AID 1347095)
Procedure, shortened: (§2)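 CRCs from 8- or 11-point titrations (lowest final 0.59 nM NPC, 0.78 nM MIPE). Cell viability: CellTiter-Glo after 48 h incubation, 15 min room-temperature development, luminescence imaging.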

[10] = qHTS of pediatric cancer cell lines to identify multiple opportunities for drug repurposing: Primary screen for U-2 OS cells (AID 1347096); also: nearly all actives have a fitted effect of over 50% in size
Procedure, shortened: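 Cells (500-1,000/well) in growth media were settled 5 h at 37 degrees C, then given compounds for 48 h. Viability was read as CellTiter-Glo luminescence. Primary runs used MIPE at 11 points (0.78 nM-46 µM) and NPC at 8 points (0.59 nM-46 µM); follow-ups used 11 points.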

[11] = qHTS of pediatric cancer cell lines to identify multiple opportunities for drug repurposing: Primary screen for Saos-2 cells (AID 1347097); also: nearly all actives have a fitted effect of over 40% in size
Procedure, shortened: as §2

[12] = qHTS of pediatric cancer cell lines to identify multiple opportunities for drug repurposing: Primary screen for BT-37 cells (AID 1347094)
Procedure, shortened: as §2

[13] = Identifying Small Molecule Inhibitors of Pancreatic Cancer Stem Cells (Panc1, Adherent) (AID 1259362); conditions: Potency: viability
Procedure, shortened: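 Luminescent ATP readout (CellTiter-Glo) quantifies surviving cells after a 48 h drug incubation. Normalization uses DMSO wells as no inhibition and media-only wells as full inhibition; bortezomib served as positive control.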
Potency is read from the fitted curve at half-maximal effect.

| SMILES | Potency [1] | Potency [2] | Potency [3] | Potency [4] | Potency [5] | Potency [6] | Potency [7] | Potency [8] | Potency [9] | Potency [10] | Potency [11] | Potency [12] | Potency [13] |
| --- | --- | --- | --- | --- | --- | --- | --- | --- | --- | --- | --- | --- | --- |
| N=C1SC(=Cc2ccc(-c3ccc4c(c3)C(=O)NC4=O)o2)C(=O)N1c1ccc(Br)cc1 | inactive | inactive | inactive | inactive | inactive | 2.64 µM (active) | inactive | inactive | 3.72 µM (active) | inactive | inactive | – | – |
| C[C@]12CC[C@@H]3c4ccc(O)cc4CC[C@H]3[C@H]1[C@@H](O)[C@@H](O)[C@H]2O | inactive | inactive | inactive | inactive | – | inactive | 14.8 µM (active) | – | inactive | inactive | – | inactive | – |
| COc1c(C)cnc(Cn2cnc3c(Cl)nc(N)nc32)c1C | – | – | inactive | 1.17 µM (active) | – | 0.296 µM (active) | 0.235 µM (active) | 0.132 µM (active) | 0.118 µM (active) | – | – | – | 0.0332 µM (active) |
| Cc1ccc(S(=O)(=O)OCC(=O)Nc2ccc(C(=O)O)c(O)c2)cc1 | inactive | inactive | inactive | inactive | inactive | inactive | 14.8 µM (active) | – | inactive | inactive | inactive | inactive | – |
| CC(=O)O[C@]1(C(C)=O)CC[C@H]2[C@@H]3C=C(Cl)C4=CC(=O)[C@@H]5C[C@H]5[C@]4(C)[C@@H]3CC[C@@]21C | inactive | inactive | inactive | inactive | 18.7 µM (active) | 9.35 µM (active) | 0.469 µM (active) | 7.43 µM (active) | 16.6 µM (active) | inactive | – | – | – |
| Cc1cc(NC(=O)Nc2ccc(N(C)C)cc2)c2cc(F)cc(F)c2n1 | inactive | inactive | inactive | inactive | inactive | – | inactive | inactive | – | inactive | – | inactive | – |
| COc1cc2c(cc1OC)CC(=O)N(CCCN(C)C[C@H]1Cc3cc(OC)c(OC)cc31)CC2 | – | inactive | inactive | inactive | – | – | – | 14.8 µM (active) | – | inactive | inactive | – | inactive |
| COc1ccc(CCN(C)CCCOc2ccc(S(=O)(=O)c3[nH]c4ccccc4c3C(C)C)cc2)cc1OC | – | inactive | inactive | inactive | inactive | – | – | – | 20.9 µM (active) | inactive | – | 19.3 µM (active) | 26.4 µM (active) |
| CCC[C@@H](NC(=O)[C@@H]1[C@H]2CCC[C@@H]2CN1C(=O)[C@@H](NC(=O)[C@@H](NC(=O)c1cnccn1)C1CCCCC1)C(C)(C)C)C(=O)C(=O)NC1CC1 | inactive | inactive | inactive | inactive | – | 18.7 µM (active) | inactive | 23.5 µM (active) | inactive | inactive | – | – | – |
| COc1ccc2c(c1)CC[C@H]1[C@@H]2CC[C@]2(C)[C@@H](NCCCCCCN3C(=O)C=CC3=O)CC[C@H]12 | – | – | inactive | inactive | inactive | inactive | inactive | inactive | inactive | inactive | – | inactive | inactive |
| CNC(=O)c1cc(Oc2ccc(NC(=O)Nc3ccc(Cl)c(C(F)(F)F)c3)c(F)c2)ccn1 | 18.4 µM (active) | inactive and 16.4 µM (active) | – | inactive | 5.9 µM (active) | 8.33 µM (active) | 18.7 µM (active) | 2.96 µM (active) | 5.26 µM (active) | 23.5 µM (active) | 16.6 µM (active) | 21.7 µM (active) | 20.9 µM (active) |
| CN1C(=O)C[C@H](C(=O)N[C@@H](Cc2cnc[nH]2)C(=O)N2CCC[C@@H]2C(N)=O)NC1=O | inactive | inactive | inactive | inactive | inactive | inactive | – | – | – | inactive | inactive | 24.3 µM (active) | – |
| COc1nc(C)cnc1NS(=O)(=O)c1cccnc1-c1ccc(-c2nnco2)cc1 | inactive | inactive | inactive | inactive | inactive | inactive | inactive | inactive | inactive | inactive | inactive | inactive | inactive |
| Cc1cccc(Nc2nc(N[C@@H]3CCCC[C@H]3N)ncc2C(N)=O)c1 | – | – | – | inactive | – | – | 18.7 µM (active) | 6.62 µM (active) | inactive | – | 8.33 µM (active) | 27.3 µM (active) | 26.4 µM (active) |
| CN(C)CCN(C)C(=O)c1ccc(NC(=O)Nc2ccc(-c3nc(N4CCOCC4)c4ccn(CC(F)(F)F)c4n3)cc2)cc1 | – | inactive | 3.32 µM (active) | 0.147 µM (active) | 1.48 µM (active) | 0.105 µM (active) | 2.96 µM (active) | 0.0264 µM (active) | 0.935 µM (active) | 4.69 µM (active) | 0.418 µM (active) | 0.0485 µM (active) | 14.8 µM (active) |
| COC(=O)[C@H](c1ccccc1Cl)N1CCc2sccc2C1 | inactive | inactive | inactive | inactive | inactive | inactive | 1.48 µM (active) | – | inactive | inactive | – | – | – |
